40 compounds from PubChem BioAssay (EPA / NIEHS) can be followed below.

The structures appear in SMILES notation. The source made the active and inactive calls. The calls were made as follows: active = hit-call score of the fitted dose curve at least 0.9, where 1 is the maximum; inactive = score below 0.9.

The target in the test is X-box-binding protein 1 (Homo sapiens) (UniProt P17861). The test can be described thus: ATG_Xbp1_CIS: Attagene CIS-FACTORIAL HepG2 Assay for human X-box Binding Protein 1 (XBP1) (AID 2282972). As to conditions: HepG2 XBP1 cis-element reporter, Attagene multiplex; actives raise or lower the signal. As for the experimental part: ATG_CIS is a cell-based, multiplexed-readout assay that uses HepG2, a human liver cell line, with measurements taken at 24 hours after chemical dosing in a 24-well plate.ATG_Xbp1_CIS is one of 52 assay component(s) measured or calculated from the ATG_CIS assay. It is designed to make measurements of mRNA induction, a form of inducible reporter, as detected with fluorescence intensity signals by Reverse transcription polymerase chain reaction (RT-PCR) and Capillary electrophoresis technology.Data from the assay component ATG_Xbp1_CIS was analyzed into 1 assay endpoint. This assay endpoint, ATG_Xbp1_CIS, was analyzed with bidirectional fitting relative to DMSO as the negative control and baseline of activity. Using a type of inducible reporter, measures of mRNA for gain or loss-of-signal activity can be used to understand the reporter gene at the transcription factor-level as they relate to the gene XBP1. Furthermore, this assay endpoint can be referred to as a primary readout, because this assay has produced multiple assay endpoints where this one serves a reporter gene function. To generalize the intended target to other relatable targets, this assay endpoint is annotated to the dna binding intended target family, where the subfamily is basic leucine zipper.
X-box-binding protein 1 (Homo sapiens), sequence (P17861 whole entry, looked up): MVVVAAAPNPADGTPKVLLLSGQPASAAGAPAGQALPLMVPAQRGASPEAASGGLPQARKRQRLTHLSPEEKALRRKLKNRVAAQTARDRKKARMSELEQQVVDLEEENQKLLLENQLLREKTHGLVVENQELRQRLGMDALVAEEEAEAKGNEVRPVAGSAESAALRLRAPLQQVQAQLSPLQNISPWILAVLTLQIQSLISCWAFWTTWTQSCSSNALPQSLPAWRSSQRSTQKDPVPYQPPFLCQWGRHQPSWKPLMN
Human liver HepG2 cells are transiently transfected with multiple reporter transcription units (MRTUs) in 6-well plates using FuGene 6 reagent (Roche; 3 ml FuGene/1 mg DNA). The MRTU constructs are regulated by a cis-regulating element (promoter). […] A major difference between the CIS and TRANS system is that in CIS activities of endogenous TFs are measured, whereas the TRANS assay evaluates changes in activities of exogenous, chimeric NR-Gal4 proteins. […] At the end of 24 hour incubation, total RNA was isolated using TriZol reagent (Invitrogen). The isolated RNA is then reverse-transcribed using oligo(dT) primer and Mo-MLV reverse transcriptase (Invitrogen) with DNAse I (Ambion) treatment for 30 min. The one-tenth of the produced cDNA was amplified by PCR using Taq DNA polymerase (Invitrogen) and two reporter sequence-specific primers. The PCR products were fluorescently labeled by primer extension with 6-arboxyfluorescein (6-FAM) 5'-labeled reporter sequence-specific primer (2 min at 95 C, 20 s at 68 C and 10 min at 72 C) and these products were digested with 5U of HpaI (New England Biolabs) for 2h at 37 C. The fragments were purified using Qiaquick PCR columns (Qiagen), analyzed on an ABI 3130xL genetic analyzer (Applied Biosystems) with peak positions identified by using a set of X-rhodamine (ROX)-labeled MapMarker1000 molecular weight standards (BioVentures). The raw capillary electrophoresis data was processed using Attagraph software (Attagene).
`CCCCOC(=O)CCC(C)=O`: the outcome was inactive.

On to `Oc1c(Cl)cc(Cl)c(Cl)c1Cl`, for which the compound was classed as inactive.

With `C=C(C)OC(C)=O`, the call was inactive.

On to `CCCCCCCCCCCCC`, for which the compound was called inactive.

With `O=C(O[C@@H]1Cc2c(O)cc(O)cc2O[C@@H]1c1cc(O)c(O)c(O)c1)c1cc(O)c(O)c(O)c1`, the outcome was inactive.

As to `CCC(=O)C1CC(C(C)C)CC=C1C` (stereo not given), the call was inactive.

As for `Oc1ccc(/C=C/c2cc(O)cc(O)c2)cc1`, the compound was classed as inactive.

With `CC(C)[N+](C)(CCOC(=O)C1c2ccccc2Oc2ccccc21)C(C)C`, the outcome was inactive.

For `CC(C)(O)Cc1ccccc1`, the result was inactive.

As to `CCOC(=O)[C@H](O)[C@@H](O)C(=O)OCC`, the compound was classed as inactive.

For the compound `CC(C)=NNC(N)=S`, the call was inactive.

Turning to `CCC(C)C(=O)OCCc1ccccc1` (stereo not given), the outcome was inactive.

Turning to `CCOc1ccc(NC(N)=O)cc1`, the call was inactive.

Consider `O=C1CCCCC1C1CCCCC1` (stereo not given), for which the outcome was inactive.

In general, AC50 refers to the concentration at which the activity in the assay is half-maximal. Regarding `c1ccc(Nc2cccc3ccccc23)cc1`, the AC50 is 53.5 µM (active).

Turning to `CC(C)(C)NC(=O)[C@H]1CC[C@H]2[C@@H]3CC[C@H]4NC(=O)C=C[C@]4(C)[C@H]3CC[C@]12C`, the call was inactive.

As for `CC(C)(CO)C(O)C(=O)NCCCO` (stereo not given), the call was inactive.

Regarding `CC1(C)C(=O)N(CO)C(=O)N1CO`, the compound was called inactive.

Regarding `c1ccc(-c2nc3ccccc3[nH]2)cc1`, the outcome was inactive.

Take `Cc1ccc(S(=O)(=O)N=C=O)cc1`: the call was inactive.

Regarding `CC1(C)CCC[C@]2(C)[C@H]3CC(=O)O[C@]3(C)CC[C@@H]12`, the outcome was inactive.

With `C=CC(=O)NCOCCCC`, the compound was called inactive.

`C[Si]1(C)O[Si](C)(C)O[Si](C)(C)O[Si](C)(C)O[Si](C)(C)O1`: the outcome was inactive.

Take `N=C1C=CC(=C(c2ccc(N)cc2)c2ccc(N)cc2)C=C1`: the AC50 is 25.3 µM (active).

Regarding `COc1ccc(C(=O)c2ccccc2)c(O)c1`, the compound was called inactive.

Regarding `CC1C(C)(C)C2=C(C(=O)CCC2)C1(C)C` (stereo not given), the outcome was inactive.

With `CCOC(=O)OC(=O)OCC`, the compound was called inactive.

As to `CC(C)(CO)COC(=O)C(C)(C)CO`, the compound was called inactive.

With `CC(=O)/C=C/C1C(C)=CCCC1(C)C` (stereo not given), the compound was classed as inactive.

For `CC(C)CC(=O)OCc1ccccc1`, the outcome was inactive.

Turning to `Nc1ccc(Cl)c(N)c1`, the compound was called inactive.

As for `Cc1c(C(=O)c2c[nH]n(C)c2=O)ccc(S(C)(=O)=O)c1C1=NOCC1`, the outcome was inactive.

Regarding `O=C(OCc1ccccc1)c1ccc(O)cc1`, the AC50 was 147 µM (active).

On to `COC(=O)c1ccc(C(=O)OC)c(C(=O)OC)c1`, for which the outcome was inactive.

Regarding `Cc1cc(C)n(CO)n1`, the compound was called inactive.

As to `CCCCCCCCCCCCCC(=O)OC(C)C`, the compound was called inactive.

For `CCC(C)N` (stereo not given), the outcome was inactive.

In the case of `CCCCC(=O)O`, the result was inactive.

As to `CCCCNS(=O)(=O)c1ccc(C)cc1`, the outcome was inactive.

On to `Nc1ccc(C(=O)O)cc1`, for which the compound was classed as inactive.
